Source: PubChem BioAssay
MPTP inh: mitochondrial permeability transition pore inhibitors, primary screen, biochemical, isolated mouse mitochondria, absorbance | Ca2+ swelling absorbance, 30 min | inhibition, % at 10 µM | 1.4% of 360,000 active | AID 602449, 2012;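 active means inhibition of 50% or more, scaled per plate between neutral and stimulator controls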;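 further: 0% = DMSO wells given calcium and 100% = 1 mM EGTA wells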
CSC inhib: cancer stem cell viability inhibitors, primary screen, luminescence; cancer stem cell-like cells viability; inhibition, % at 7.5 µM; 1.1% of 300,000 active; in the data active means inhibition above about 75%; inconclusive means no clear call, values can overlap the other calls; tested in HMLE shEcad cells
Mdm2 MdmX PPI: inhibitors of human Mdm2-MdmX association, primary screen, cell-based, luminescence, split luciferase, SaOS-2, uHTS; Protein Mdm4 (Homo sapiens) + E3 ubiquitin-protein ligase Mdm2 (Homo sapiens), …; SaOS-2 split-luciferase Mdm2/MdmX complementation; inhibition, % at 8 µM; 3% of 330,000 active;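 active means inhibition of at least 50% at 8 µM in the primary screen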
Target sequence (O15151 whole entry, looked up): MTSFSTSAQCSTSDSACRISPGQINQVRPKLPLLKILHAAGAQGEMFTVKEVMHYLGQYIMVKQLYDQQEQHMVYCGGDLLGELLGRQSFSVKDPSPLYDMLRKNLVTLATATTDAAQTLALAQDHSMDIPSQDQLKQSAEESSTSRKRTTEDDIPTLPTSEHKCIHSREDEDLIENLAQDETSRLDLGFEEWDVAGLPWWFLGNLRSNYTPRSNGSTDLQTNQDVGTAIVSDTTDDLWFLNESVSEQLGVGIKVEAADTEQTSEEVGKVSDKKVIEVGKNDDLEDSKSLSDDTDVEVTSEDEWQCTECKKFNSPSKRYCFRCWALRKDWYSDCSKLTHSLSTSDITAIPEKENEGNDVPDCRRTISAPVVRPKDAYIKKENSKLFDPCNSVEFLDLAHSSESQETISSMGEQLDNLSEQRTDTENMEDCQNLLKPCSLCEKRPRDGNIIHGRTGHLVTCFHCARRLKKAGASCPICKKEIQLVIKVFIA
Target sequence (Q00987 whole entry, looked up): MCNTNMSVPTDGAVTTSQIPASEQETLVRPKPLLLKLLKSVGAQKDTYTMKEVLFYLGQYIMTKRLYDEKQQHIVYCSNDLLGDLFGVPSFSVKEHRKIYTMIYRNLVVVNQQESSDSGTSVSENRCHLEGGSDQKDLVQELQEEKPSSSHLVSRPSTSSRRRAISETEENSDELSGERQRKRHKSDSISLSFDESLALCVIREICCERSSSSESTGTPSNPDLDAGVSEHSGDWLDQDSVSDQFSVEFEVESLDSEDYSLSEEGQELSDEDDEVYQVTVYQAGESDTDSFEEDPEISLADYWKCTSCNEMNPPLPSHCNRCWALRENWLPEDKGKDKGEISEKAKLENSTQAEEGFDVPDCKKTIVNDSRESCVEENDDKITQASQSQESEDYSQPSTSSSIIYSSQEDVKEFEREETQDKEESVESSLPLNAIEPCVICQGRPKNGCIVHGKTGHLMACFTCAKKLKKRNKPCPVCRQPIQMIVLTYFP
Calb FLC: C. albicans growth inhibition with fluconazole, primary screen, CaCi-2 strain, Alamar Blue fluorescence | C. albicans CaCi-2 (fluconazole-resistant clinical isolate) + fluconazole, 48 h | growth inhibition, % (no concentration beside the values) | 0.57% of 300,000 active | AID 1979, 2009;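 active means growth inhibition above about 58% in most replicates, limit read from the data, passing the limit was not always enough; inconclusive means exactly half the replicates above a set limit; inactive means most replicates below a set limit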;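 further: all wells also contain fluconazole at 8 µg/ml as a sub-toxic cotreatment; 0% = median of DMSO wells and 100% = median of geldanamycin control wells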
Beta cell apopt: inhibitors of cytokine-induced beta cell apoptosis, primary screen, luminescence; INS-1E cytokine-induced death, ATP luminescence, 48 h; percent of positive-control rescue, neutral wells zero; protection from apoptosis, % (concentration not given with the values); 0.8% of 300,000 active; AID 435005, 2010;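 active means Every replicate reaches about 75%, or at least half do and their mean reaches it too, limit read from the data; inconclusive means At least half of replicates reach the limit but their mean does not; inactive means Under half of replicates reach the limit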;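 further: 0% = cytokine-treated negative control wells and 100% = positive control rescue; higher means more ATP so stronger rescue from cytokine killing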
SKKanGAS inh: S. pyogenes SKKanGAS growth inhibitors in kanamycin, primary screen, streptokinase expression inhibitor project, SKKanGAS strain, BacTiter-Glo luminescence; 6 h; inhibition, % at 7.5 µM; 1.3% of 300,000 active; AID 1662, 2009;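 active means mean replicate score, as percent of positive control median, at least 50; inconclusive means mean below 50 but one replicate at or above 50; inactive means mean and every replicate below 50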;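 further: strain carries kanamycin resistance gene driven by streptokinase promoter and grows in 40 µg/ml kanamycin; loss of luminescence reflects streptokinase promoter inhibition or plain growth inhibition; 0% = median of DMSO wells and 100% = positive control at its reference dose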
* marks the source's active call; other numbers are inactive results; ? = inconclusive; . = no result given. Sampled rows, rich in hits. Any-hit rate of the full collection: about 5.4%.

SMILES	MPTP inh	CSC inhib	Mdm2 MdmX PPI	Calb FLC	Beta cell apopt	SKKanGAS inh
CC(C)Nc1ccc(Nc2ccccc2)cc1	3	4	27	-19	113*	9
O=c1[nH]c(=O)n(CCC2=CCCCC2)c(O)c1/C=N/Nc1ccccc1	3	97*	9	-25	0	-10
Clc1ccc(Cn2ccnc2)cn1	0	0	17	8	-1	-4
C[N+]1(CCC(C(N)=O)(c2ccccc2)c2ccccc2)CCCCC1	.	5	-16	-4	2	0
C[C@H]1O[C@@H](OC2CC[C@]3(C=O)[C@H]4CC[C@]5(C)[C@@H](C6=CC(=O)OC6)CC[C@]5(O)[C@@H]4CC[C@]3(O)C2)CC2OC(C)(C)OC21 (some centres undefined)	0	101*	.	0	-2	0
Nc1c(C(=O)OCc2ccccc2)c2nc3ccccc3nc2n1Cc1cccs1	21	70	28	6	-19	56*
CCOC(=O)c1sc(/N=C/c2c(O)n(-c3cccc(C)c3)c(=O)[nH]c2=O)c(C#N)c1C	3	.	10	-4	0	2
CCC(C)n1c(O)c(/C=N/Nc2ccccc2)c(=O)[nH]c1=S (centres undefined)	3	83*	7	9	2	?
CCCCCCn1c(=O)c(C(=O)Nc2c(C)n(C)n(-c3ccccc3)c2=O)c(O)c2ccccc21	3	41	16	21	3	89*
C=CCn1c(O)c(C(CC)=Nc2ccc(N(C)C)cc2)c(=O)[nH]c1=O	4	-3	11	-5	-4	57*
CC1CCC(C(C)C)C(OC(=O)COC(=O)c2ccccc2N)C1 (centres undefined)	-14	23	17	-1	9	67*
CCCCn1c(N)c(C(=O)NCCN2CCOCC2)c2nc3ccccc3nc21	-1	14	4	-2	-2	11
COCCCn1c(N)c(C(=O)Nc2ccccc2)c2nc3ccccc3nc21	2	33	48	-3	-1	50*
O=C(N/N=C/c1c(O)n(CCc2ccccc2)c(=O)[nH]c1=O)c1ccccc1	-6	3	-12	6	-1	55*
CCC(=O)N1N=C(c2c(O)n(CCc3ccccc3)c(=O)[nH]c2=O)CC1c1ccc(OC)c(OC)c1 (centres undefined)	-6	3	22	2	-2	100*
COc1ccc(CCNC2CCCCC2)cc1	-4	-5	14	-18	-2	6
c1ccc(-c2ccncc2)cc1	2	.	25	.	.	.
CC12CCC3C(CCC4(O)CC(O)CCC34C=O)C1(O)CCC2C1=CC(=O)OC1 (centres undefined)	0	.	.	.	.	.
Nc1ccc(CCN2CCCC2)cc1	-1	-8	-6	-4	3	6
O=C(NC1CONC1=O)OCC(Cl)(Cl)Cl (centres undefined)	0	77*	14	-4	41	5
CCCCNC(=O)Nc1ccc(C(O)(C(=O)OCC)C(F)(F)F)cc1 (centres undefined)	-1	-15	3	-12	-11	-2
c1ccc2c3c([nH]c2c1)C1(CCNCC1)NCC3	-5	-2	18	23	87*	-13
CC(C)c1ccc(N2C(=O)NC(=O)/C(=C/C=C/c3ccco3)C2=O)cc1	0	98*	.	-11	65	5
COC1=CC(=O)[C@]2(C=C1OC)OC[C@@H]1Oc3c(ccc4c3C=CC(C)(C)O4)C(=O)[C@@H]12	.	4	2	.	126*	.
CCOc1cc(C=C2C(=O)NC(=O)NC2=O)cc([N+](=O)[O-])c1O	.	-12	12	7	2	0
SMILES	MPTP inh	CSC inhib	Mdm2 MdmX PPI	Calb FLC	Beta cell apopt	SKKanGAS inh
CCCCCn1c(=O)c(C(=O)NCc2ccccc2Cl)c(O)c2ccccc21	4	4	28	-5	101*	14
COCCNC(=O)c1c(NC(=O)c2ccco2)n(Cc2ccccc2)c2nc3ccccc3nc12	0	-3	20	?	-20	68*
CCC(C)n1c(O)c(/C=N/NC(=O)c2ccncc2)c(=O)[nH]c1=S (centres undefined)	7	17	3	-18	-2	91*
COc1ccc(OC)c(N=Cc2c(O)n(Cc3ccccc3)c(=S)[nH]c2=O)c1	-3	-2	3	1	-3	51*
O/N=C1/C(=C\c2ccccc2)N2CCC1CC2	0	.	23	?	-8	0
CCCCCn1c(=O)c(C(=O)Nc2ccccc2)c(O)c2ccccc21	9	16	31	21	46	-1
CCCCn1nnnc1C(CC)N1CCC2(CC1)C(=O)NCN2c1ccccc1 (centres undefined)	-1	.	.	.	.	.
COc1ccc(N=Cc2c(O)n(Cc3ccccc3)c(=S)[nH]c2=O)c(OC)c1	2	5	23	41	2	2
O=C(Nc1nccs1)c1c(O)c2c(n(Cc3ccco3)c1=O)CCCC2	-2	9	35	-4	-1	55*
CC(C)c1ccc(-n2c(O)c(/C=N/NC(=O)c3ccccc3O)c(=O)[nH]c2=S)cc1	1	-4	-4	-7	-6	70*
CCCCCCOc1ccc(CN2CCN(C)CC2)cc1	0	.	40	21	109*	-9
CCOC(=O)C1(CCc2ccccc2)CCN(Cc2ccc3c(c2)OCCO3)CC1	28	43	15	-30	.	-3
c1ccc(CN2CCc3nc4ccccc4cc3C2)cc1	0	3	-58	76*	7	3
COC(=O)C1=C(c2ccc(F)cc2OCc2ccccc2)C[C@@H]2CC[C@H]1N2C(=O)NCc1cc(C)oc1C(F)(F)F	1	35	45	.	-2	.
ClCCN1CCN(c2ccnc3cc(Cl)ccc23)CC1	0	-15	14	-4	-1	1
CCN(CC)C(=O)c1ccc(NC(=O)Nc2ccccc2F)cc1	1	81*	-74	11	68	71*
COc1cccc(C(=O)C2CCCN(Cc3cccc4c3OCO4)C2)c1 (centres undefined)	-1	1	9	108*	13	5
c1cc(C2N3CCCN2CC3)ccn1 (centres undefined)	0	0	-31	0	-10	-1
O=C1c2ccccc2-n2nnnc2C2c3ccccc3-n3nncc3CN12 (centres undefined)	-1	.	.	.	.	.
CCCCCCn1c(=O)c(C(=O)Nc2ncccc2O)c(O)c2ccccc21	15	33	45	21	.	10
CN1C2CCC1/C(=C/c1ccccn1)C(=O)/C2=C\c1ccccn1	-1	38	.	.	100*	.
CN1CCc2cc3c(cc2C1)OCO3	-1	.	.	.	.	.
CCC(=O)Nc1cc(C(=O)N2CCC3(CC2)OCCO3)ccc1S(=O)(=O)c1ccc(C)cc1	-7	-6	7	-2	-5	-12
C=CCn1c(O)c(C(CC)=Nc2ccc3c(c2)CCC3)c(=O)[nH]c1=O	20	5	-18	-19	3	38
